Records with an inconclusive call do not appear. Active and inactive are the calls of the source. How the source made its calls, unless noted: active means hit-call score of the fitted dose curve at least 0.9, where 1 is the maximum; inactive means score below 0.9.
Assays:
[1] = target: human Vitamin D Receptor (VDR), VDR (gene 7421) (UniProt P11473); test: ATG_VDR_TRANS: Attagene TRANS-FACTORIAL HepG2 Assay for human Vitamin D Receptor (VDR) (AID 2283022; active means hit-call score of the fitted dose curve at least 0.9, where 1 is the maximum)
human Vitamin D Receptor (VDR), VDR (gene 7421), sequence (P11473 whole entry, looked up, the tested form may be a part): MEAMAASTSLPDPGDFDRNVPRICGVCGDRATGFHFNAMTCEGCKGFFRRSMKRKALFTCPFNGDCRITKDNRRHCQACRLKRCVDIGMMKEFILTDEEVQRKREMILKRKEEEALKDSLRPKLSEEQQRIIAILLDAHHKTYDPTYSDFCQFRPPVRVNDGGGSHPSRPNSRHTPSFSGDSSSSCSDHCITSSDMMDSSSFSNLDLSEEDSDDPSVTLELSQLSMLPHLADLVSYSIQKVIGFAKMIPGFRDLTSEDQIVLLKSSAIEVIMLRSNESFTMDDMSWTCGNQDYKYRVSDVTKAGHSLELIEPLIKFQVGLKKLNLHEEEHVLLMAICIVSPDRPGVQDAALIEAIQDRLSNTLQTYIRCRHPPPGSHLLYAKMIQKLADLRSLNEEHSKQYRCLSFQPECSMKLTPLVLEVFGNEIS
Method in brief: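 RT-PCR/capillary electrophoresis read-out of reporter mRNA induction in transiently transfected HepG2; 24 h dosing; chimeric NR-Gal4 (TRANS format); gain-of-signal fit against DMSO baseline.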

[2] = read-out: Interleukin-8 (IL8), CXCL8 (gene 3576); test: BSK_3C_IL8: BioMAP Diversity Plus: 3C Assay for Interleukin-8 (IL8) Biomarker Activity (AID 2283020); settings: primary human endothelial cells (HUVEC); actives raise or lower the signal
Method in brief: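 ELISA read-out of IL-8 from human umbilical vein endothelium, measured 24 h after chemical dosing. Activity is expressed relative to DMSO negative control, with both increases and decreases fitted.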

[3] = read-out: Monokine induced gamma interferon (MIG), CXCL9 (gene 4283); test: BSK_3C_MIG: BioMAP Diversity Plus: 3C Assay for Monokine induced gamma interferon (MIG) Biomarker Activity (AID 2283021); settings: primary human endothelial cells (HUVEC); actives raise or lower the signal;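 on AC50: MIG protein level measured by immunoassay in the treated endothelial cultures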
Method in brief: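 Read-out is ELISA detection of MIG on human umbilical vein endothelial cells, taken 24 h after dosing. Gain or loss of signal was scored relative to DMSO controls using bidirectional curve fitting.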

[4] = BSK_3C_SRB: Viability Assessment in the BioMAP Diversity Plus: 3C Assay (AID 2283023); settings: primary human endothelial cells (HUVEC);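 further: fitted both ways against DMSO so a hit may be signal rise or drop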
Method in brief: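 HUVEC, 24 h post-dose; 10% TCA fix, 0.1% SRB stain, A560 nm. Bidirectional curve fit vs DMSO negative control.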

[5] = read-out: Matrix Metallopeptidase 1 (MMP1), MMP1 (gene 4312); test: BSK_BE3C_MMP1: BioMAP Diversity Plus: BE3C Assay for Matrix Metallopeptidase 1 (MMP1) Biomarker Activity (AID 2283024); settings: primary human bronchial epithelial cells; actives raise or lower the signal
Method in brief: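 Human bronchial epithelial cells (BE3C system) exposed to compound for 24 h; MMP1 then quantified by ELISA. Activity was fitted in both directions relative to DMSO.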

[6] = read-out: Pselectin, SELP (gene 6403); test: BSK_4H_Pselectin: BioMAP Diversity Plus: 4H Assay for Pselectin Biomarker Activity (AID 2283026); settings: primary human endothelial cells (HUVEC); actives raise or lower the signal
Method in brief: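 ELISA read-out of P-selectin on human umbilical vein endothelium after 24 h of dosing. Values derive from bidirectional fitting relative to DMSO. Parallel SRB protein staining flagged overt cytotoxicity.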

[7] = BSK_4H_SRB: Viability Assessment in the BioMAP Diversity Plus: 4H Assay (AID 2283027); settings: primary human endothelial cells (HUVEC);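 further: cells exposed to compound for 24 h before staining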;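 on AC50: curves fitted both ways versus DMSO so AC50 may be loss or gain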
Method in brief: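 Human umbilical vein endothelial cells were dosed with chemical and, after 24 h, fixed with 10% TCA, stained with 0.1% sulforhodamine B, and read at 560 nm to give total protein as a cytotoxicity measure. Bidirectional fitting relative to DMSO control.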

[8] = BSK_BE3C_SRB: Viability Assessment in the BioMAP Diversity Plus: BE3C Assay (AID 2283028); settings: primary human bronchial epithelial cells
Method in brief: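 Primary human bronchial epithelium; chemical dosing, 24 h; 10% TCA fix, 0.1% SRB stain, A560; bidirectional fit vs DMSO baseline.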

[9] = read-out: Thrombomodulin, THBD (gene 7056); test: BSK_3C_Thrombomodulin: BioMAP Diversity Plus: 3C Assay for Thrombomodulin Biomarker Activity (AID 2283029); settings: primary human endothelial cells (HUVEC); actives raise or lower the signal
Method in brief: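 Read-out is ELISA of thrombomodulin on human umbilical vein endothelium 24 h after chemical dosing. Gain or loss of signal is scored relative to DMSO. Overt cytotoxicity is checked in parallel cultures by sulforhodamine B staining.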

[10] = read-out: Urokinase-type plasminogen activator receptor (uPAR), PLAUR (gene 5329); test: BSK_4H_uPAR: BioMAP Diversity Plus: 4H Assay for Urokinase-type plasminogen activator receptor (uPAR) Biomarker Activity (AID 2283030); settings: primary human endothelial cells (HUVEC); actives raise or lower the signal
Method in brief: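 HUVEC, 24 h post-dose; uPAR by ELISA; bidirectional fit vs DMSO baseline.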

[11] = read-out: Vascular endothelial growth factor receptor 2 (Homo sapiens) (UniProt P35968); test: BSK_4H_VEGFRII: BioMAP Diversity Plus: 4H Assay for Vascular endothelial growth factor receptor 2 (VEGFR2) Biomarker Activity (AID 2283031); settings: primary human endothelial cells (HUVEC); actives raise or lower the signal
Method in brief: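 HUVEC (human primary), 4H system; 24 h post-dose; VEGFRII by ELISA; bidirectional curve fit vs DMSO baseline; gain or loss of signal scored.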

[12] = read-out: Human Leukocyte Antigen - DR isotype (HLADR), HLA-DRA (gene 3122); test: BSK_BE3C_HLADR: BioMAP Diversity Plus: BE3C Assay for Human Leukocyte Antigen - DR isotype (HLADR) Biomarker Activity (AID 2283032); settings: primary human bronchial epithelial cells; actives raise or lower the signal
Method in brief: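 ELISA read-out of HLA-DR on human lung bronchial epithelial primary cells, measured 24 h post-dosing. Both increases and decreases were scored relative to DMSO vehicle.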

[13] = read-out: Vascular cell adhesion molecule 1 (VCAM1), VCAM1 (gene 7412); test: BSK_4H_VCAM1: BioMAP Diversity Plus: 4H Assay for Vascular cell adhesion molecule 1 (VCAM1) Biomarker Activity (AID 2283033); settings: primary human endothelial cells (HUVEC); actives raise or lower the signal;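 on outcome: cell-surface VCAM-1 protein measured by ELISA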
Method in brief: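 ELISA read-out of VCAM-1 on human umbilical vein endothelium 24 hours after chemical dosing; gain or loss of signal was fitted relative to DMSO, with sulforhodamine B staining of parallel cultures flagging overt cytotoxicity.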

[14] = read-out: Interferon-gamma inducible Protein 10 (IP10), CXCL10 (gene 3627); test: BSK_BE3C_IP10: BioMAP Diversity Plus: BE3C Assay for Interferon-gamma inducible Protein 10 (IP10) Biomarker Activity (AID 2283034); settings: primary human bronchial epithelial cells; actives raise or lower the signal
Method in brief: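 Chemical is dosed onto human lung bronchial epithelial primary cells, cultures are incubated 24 h, and IP-10 is then quantified by ELISA. Gain or loss of signal is fitted in both directions relative to DMSO.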

[15] = read-out: Monokine induced gamma interferon (MIG), CXCL9 (gene 4283); test: BSK_BE3C_MIG: BioMAP Diversity Plus: BE3C Assay for Monokine induced gamma interferon (MIG) Biomarker Activity (AID 2283035); settings: primary human bronchial epithelial cells; actives raise or lower the signal;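 further: MIG protein measured by ELISA in BE3C cultures after 24 h of dosing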
Method in brief: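 ELISA read-out of MIG in human lung bronchial epithelial primary cultures, 24 h post-dosing. Bidirectional curve fit vs DMSO baseline.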

[16] = read-out: Transforming growth factor beta 1 (TGFb1), TGFB1 (gene 7040); test: BSK_BE3C_TGFb1: BioMAP Diversity Plus: BE3C Assay for Transforming growth factor beta 1 (TGFb1) Biomarker Activity (AID 2283036;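 further: TGF-b1 protein level measured by ELISA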); settings: primary human bronchial epithelial cells; actives raise or lower the signal
Method in brief: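 Primary human lung bronchial epithelial cells; compound exposure 24 h; TGF-b1 by ELISA; bidirectional fit, DMSO baseline. Parallel SRB total-protein staining for cytotoxicity.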

[17] = read-out: urokinase plasminogen activator (uPA), PLAU (gene 5328); test: BSK_BE3C_uPA: BioMAP Diversity Plus: BE3C Assay for urokinase plasminogen activator (uPA) Biomarker Activity (AID 2283038); settings: primary human bronchial epithelial cells; actives raise or lower the signal;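 further: uPA protein level quantified by ELISA in cell cultures; uPA read one day after compound addition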
Method in brief: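 ELISA read-out of uPA in human lung primary bronchial epithelial cultures, 24 h post-dosing. Gain or loss of signal fitted bidirectionally relative to DMSO baseline; cytotoxicity checked in parallel cultures via SRB total protein stain.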

[18] = read-out: Interleukin-6 (IL6), IL6 (gene 3569); test: BSK_CASM3C_IL6: BioMAP Diversity Plus: CASM3C Assay for Interleukin-6 (IL6) Biomarker Activity for (AID 2283040); settings: primary human coronary artery smooth muscle cells; actives raise or lower the signal
[19] = read-out: Plasminogen activator inhibitor-1 (PAI1), SERPINE1 (gene 5054); test: BSK_BE3C_PAI1: BioMAP Diversity Plus: BE3C Assay for Plasminogen activator inhibitor-1 (PAI1) Biomarker Activity (AID 2283037); settings: primary human bronchial epithelial cells; actives raise or lower the signal
Method in brief: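 Primary human lung bronchial epithelial cells; chemical dosing; 24 h; PAI-1 measured by ELISA; bidirectional fit referenced to DMSO as negative control.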

CSc1ccc(O)cc1C
outcome [1]: inactive

OCCC(O)CO (centres undefined)
outcome [1]: inactive

CCCCCCCCCCCC(=O)Cl
outcome [1]: inactive

Nc1cc([N+](=O)[O-])cc(Cl)c1O
outcome [2]: inactive | outcome [3]: inactive | outcome [4]: inactive | outcome [5]: inactive | outcome [6]: inactive | outcome [7]: inactive | outcome [8]: inactive | outcome [9]: inactive | outcome [10]: inactive | outcome [11]: inactive | outcome [12]: inactive | outcome [13]: inactive | AC50 [14]: 3.97 µM (active) | outcome [15]: inactive | outcome [16]: inactive | outcome [17]: inactive | outcome [18]: inactive

CC(C)(C)c1cc(Cc2cc(C(C)(C)C)c(O)c(C(C)(C)C)c2)cc(C(C)(C)C)c1O
outcome [1]: inactive

CCCCCCCCCCCCCC[P+](CCCC)(CCCC)CCCC
outcome [1]: inactive

CC1=CCC(=O)O1
outcome [1]: inactive

CCCCCCCC/C=C\CCCCCCCC(=O)OCC(O)CO (centres undefined)
outcome [1]: inactive

COCCOCCC[Si](C)(O[Si](C)(C)C)O[Si](C)(C)C
outcome [1]: inactive

CCc1cc(Cc2cc(CC)c(N)c(CC)c2)cc(CC)c1N
outcome [1]: inactive

Cc1ccc2c(c1)OCC(=O)CO2
outcome [1]: inactive

NC(=O)C(F)(F)C(F)(F)C(F)(F)C(F)(F)C(F)(F)C(F)(F)C(F)(F)F
outcome [2]: inactive | outcome [3]: inactive | outcome [4]: inactive | outcome [5]: inactive | outcome [6]: inactive | outcome [7]: inactive | outcome [8]: inactive | outcome [9]: inactive | outcome [10]: inactive | outcome [11]: inactive | outcome [12]: inactive | outcome [13]: inactive | outcome [14]: inactive | outcome [15]: inactive | outcome [17]: inactive | outcome [18]: inactive

NC(=O)C(F)(F)C(F)(F)C(F)(F)C(F)F
outcome [2]: inactive | outcome [3]: inactive | outcome [4]: inactive | outcome [5]: inactive | outcome [6]: inactive | outcome [7]: inactive | outcome [8]: inactive | outcome [9]: inactive | outcome [10]: inactive | outcome [11]: inactive | outcome [12]: inactive | outcome [13]: inactive | outcome [14]: inactive | outcome [15]: inactive | outcome [19]: inactive | outcome [17]: inactive | outcome [18]: inactive

CCOC(C=C(C)CCC=C(C)C)OCC
AC50 [2]: 29.8 µM (active) | AC50 [3]: 36 µM (active) | AC50 [4]: 31.2 µM (active) | outcome [5]: inactive | AC50 [6]: 30.2 µM (active) | AC50 [7]: 31 µM (active) | outcome [8]: inactive | AC50 [9]: 3.97 µM (active) | AC50 [10]: 35.2 µM (active) | outcome [12]: inactive | AC50 [13]: 31.5 µM (active) | outcome [14]: inactive | outcome [15]: inactive | outcome [16]: inactive | outcome [19]: inactive | outcome [17]: inactive | AC50 [18]: 20 µM (active)

CC(C)C(=O)OCc1ccccc1
outcome [1]: inactive

O=C(c1ccccc1)c1ccc(Cl)cc1
outcome [1]: inactive

OCC1CCCO1 (centres undefined)
outcome [1]: inactive

CO[Si](CCCOCC1CO1)(OC)OC (centres undefined)
outcome [1]: inactive

CC(C)=CCCC(C)O (centres undefined)
outcome [1]: inactive

CCOC(OCC)OCC
outcome [1]: inactive

COCCC(=O)OC
outcome [1]: inactive

CC(=O)c1ccccc1N
outcome [1]: inactive

CC(C)Nc1ccc(NC(C)C)c2c1C(=O)c1ccccc1C2=O
outcome [1]: inactive

O=S(=O)(O)c1ccc(Cl)cc1
outcome [1]: inactive

C=C(C)CCCC
outcome [1]: inactive

Cc1cccc(C)n1
outcome [1]: inactive

CCCCCCCCn1sc(Cl)c(Cl)c1=O
outcome [1]: inactive

c1ccc(C[P+](c2ccccc2)(c2ccccc2)c2ccccc2)cc1
outcome [1]: inactive

CC(C)(C)C(=O)C1C(=O)c2ccccc2C1=O
outcome [1]: inactive

OCCCc1cccnc1
outcome [1]: inactive

O=c1cccc[nH]1
outcome [1]: inactive

Brc1ccccn1
outcome [1]: inactive

CN(N=O)C(=O)N[C@@H]1[C@@H](O)[C@H](O)[C@@H](CO)O[C@@H]1O
outcome [1]: inactive

CC(C)(C)c1cc(CCC(=O)OCC(COC(=O)CCc2cc(C(C)(C)C)c(O)c(C(C)(C)C)c2)(COC(=O)CCc2cc(C(C)(C)C)c(O)c(C(C)(C)C)c2)COC(=O)CCc2cc(C(C)(C)C)c(O)c(C(C)(C)C)c2)cc(C(C)(C)C)c1O
outcome [1]: inactive

Oc1ccc2c(c1)CCC2
outcome [1]: inactive

C=CCOC(=O)CC(C)C
outcome [1]: inactive

C[Si](C)O[Si](C)C
outcome [1]: inactive

CCCC(=O)OCC(COC(=O)CCC)OC(=O)CCC
outcome [1]: inactive

Cc1cc(=O)[nH]c(C(C)C)n1
outcome [1]: inactive

CCCCC(CC)COC(=O)c1ccc(N(C)C)cc1 (centres undefined)
outcome [1]: inactive

CN(C)C(C)(C)CO
outcome [1]: inactive

OCCCCl
outcome [1]: inactive

CC1=CCC2C(=O)OC(=O)C2C1 (centres undefined)
outcome [1]: inactive

CCOCOCC
outcome [1]: inactive

O=C1c2ccccc2C(=O)c2c(Cl)cccc21
outcome [1]: inactive

Nc1c(Br)cc([N+](=O)[O-])cc1Br
outcome [1]: inactive

O=C1C=CC(=O)N1c1ccccc1
outcome [1]: inactive

Cc1ccc(O)cn1
outcome [1]: inactive

CCn1c2ccccc2c2ccccc21
outcome [1]: inactive

CCCCCCCCCc1ccc(OCCO)cc1
outcome [1]: inactive

CC(C)CC=C(C=O)c1ccccc1
outcome [1]: inactive
